The OligoGym collection

biological target: LUC7L2; assay: pooled miR-30 sensor sort-seq; sequence = guide strand; settings: shRNA
Further: reference of the scale not given here.

| Sequence | sensor-assay potency score (higher = more potent) |
| --- | --- |
| TACTTCATCCATTACTTTCTGG | -0.257 |
| TTAACTCATGAACACGTTCTGC | -0.686 |
| TAATCTCTTCTTGAGTTTCTGC | -0.17 |
| TCTCTTGAACTCCTGTCTCTGT | -0.457 |
| TTGAGAAGGTGACTCTTGCATA | -0.354 |
| TAGAACATCCTGAACATAGCAA | 0.289 |
| TTTGGATCGAGTTCTCCTCTTG | -0.398 |
| TGTCTCTGTCACATGATGCTAA | -0.366 |
| TTTGCTGCTACTTCAGCACTAA | -0.0299 |
| TTGGATCGTTCTCTGCTCCTAT | 0.469 |
| TTGCATACTCTGTCATCACTGA | 0.248 |

biological target: LY6K; assay: as above; settings: shRNA

| Sequence | sensor-assay potency score (higher = more potent) |
| --- | --- |
| TATTCTTTGAACACTGATGAGT | -0.623 |
| TTTCTCTCTCACAAACATGACA | -1.23 |
| AATTTTACAACACTTGAGGTAA | -0.3 |
| TCTTTGAACACTGATGAGTTGA | -0.353 |
| AAACATGACACCACACTCTATT | -0.883 |
| TAATGCAACAGGTGACAACGGT | -0.099 |
| TTGAACACTGATGAGTTGATAG | -0.979 |
| TAGCGAATTTTACAACACTTGA | -0.625 |
| TCTATTGTCACCCTCGTCCGTT | -0.102 |
| TCTCCATCGCTGCACAACCAGC | -1.92 |
| TCTCTCACAAACATGACACCAC | 0.0962 |
| TTGGCGTCTGTCCACACCCGCG | -1.54 |

biological target: LY96; assay: as above; settings: shRNA

| Sequence | sensor-assay potency score (higher = more potent) |
| --- | --- |
| TAAATCTCTCCTTGGAATGTAG | -0.351 |
| AATAGCTTCAACAACACATTTG | -1.65 |
| TTGCTTTAAATCTCTCCTTGGA | 0.126 |
| TTGTTGTATTCACAGTCTCTCC | -1.2 |
| TAGGATGACAAACTCCAAGCAA | -0.085 |
| TATAATTGCTTTAAATCTCTCC | 0.0244 |
| TTCAACAACACATTTGTATTTT | -1.05 |
| TGTATGAAATACTTGCATCGGA | -0.274 |
| TAATCGTCATCAGATCCTCGGC | -0.407 |
| TTGTATTCACAGTCTCTCCCTT | 0.102 |
| AATTGCTTTAAATCTCTCCTTG | -0.268 |
| TAGGTGTATGAAATACTTGCAT | -0.275 |

biological target: LYPD3; assay: as above; settings: shRNA

| Sequence | sensor-assay potency score (higher = more potent) |
| --- | --- |
| TAGAAGTGGTGACAGATGTGGT | -0.342 |
| TTCATCCTGGACACAGCCCCGG | -0.847 |
| TTCACTGTCTTCATCTTGTTCG | 0.494 |
